# From the supplement of paper PMC11732987, “Enantioselective OTUD7B fragment discovery through chemoproteomics screening and high-throughput optimisation” (Communications Chemistry, 2025)
# Unmarked numbers belong to inactive results.
# Columns and labels:
# Experiment in all cases: log2 ratio of Biotin-Ahx-Ub-VS probe labelling (fragment/DMSO); higher = less target engagement (more negative = stronger competition), active = hit call of the paper (q ≤ 0.05, log2 ratio ≤ -1)
# Details in all cases: compound concentration: 200 uM; treatment time: 3 h
# ALG13 = biological target: T1, ALG13 (UniProt Q9NP73)
# T1 sequence (whole entry): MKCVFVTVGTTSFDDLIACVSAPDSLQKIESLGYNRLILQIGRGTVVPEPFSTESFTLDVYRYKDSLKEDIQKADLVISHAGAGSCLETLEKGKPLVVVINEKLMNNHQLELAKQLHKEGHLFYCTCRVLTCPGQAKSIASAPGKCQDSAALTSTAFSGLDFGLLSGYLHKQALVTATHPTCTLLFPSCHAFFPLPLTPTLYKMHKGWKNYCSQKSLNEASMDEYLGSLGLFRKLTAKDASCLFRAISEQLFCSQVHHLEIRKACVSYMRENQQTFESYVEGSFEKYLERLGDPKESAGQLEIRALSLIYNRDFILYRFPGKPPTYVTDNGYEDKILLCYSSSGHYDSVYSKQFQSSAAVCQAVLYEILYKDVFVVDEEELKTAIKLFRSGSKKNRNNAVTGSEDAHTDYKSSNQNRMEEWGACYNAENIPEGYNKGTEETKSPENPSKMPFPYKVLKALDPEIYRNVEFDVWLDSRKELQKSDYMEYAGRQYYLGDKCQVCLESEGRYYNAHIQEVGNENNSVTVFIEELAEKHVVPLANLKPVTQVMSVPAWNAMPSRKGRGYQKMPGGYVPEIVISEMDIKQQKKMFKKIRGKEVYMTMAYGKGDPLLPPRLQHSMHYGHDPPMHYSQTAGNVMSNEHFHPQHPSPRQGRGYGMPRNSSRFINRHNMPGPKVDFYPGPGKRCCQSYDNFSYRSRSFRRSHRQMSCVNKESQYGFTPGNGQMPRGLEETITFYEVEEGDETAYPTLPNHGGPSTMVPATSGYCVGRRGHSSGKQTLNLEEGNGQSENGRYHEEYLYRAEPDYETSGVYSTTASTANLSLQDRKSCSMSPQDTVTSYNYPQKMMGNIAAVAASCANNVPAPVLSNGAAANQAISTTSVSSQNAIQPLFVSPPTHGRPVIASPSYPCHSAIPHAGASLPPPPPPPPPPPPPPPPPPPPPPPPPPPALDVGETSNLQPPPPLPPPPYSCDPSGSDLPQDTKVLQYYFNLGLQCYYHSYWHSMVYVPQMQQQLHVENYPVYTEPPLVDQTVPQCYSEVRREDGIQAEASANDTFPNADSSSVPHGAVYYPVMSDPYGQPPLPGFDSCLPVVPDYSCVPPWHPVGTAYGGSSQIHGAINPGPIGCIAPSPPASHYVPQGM
# In short: (§1)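 In triplicate, 495 µg of HEK293T lysate per sample was incubated with fragment at 200 µM or vehicle for 3 h. Biotin-Ahx-Ub-VS was then added to 0.5 µM final for 1 h, and labelled DUBs were captured with NeutrAvidin, digested with LysC and trypsin, and measured by diaPASEF LC-MS/MS. Data are average log2 fragment/vehicle ratios by unpaired t-test from global-median-normalised Spectronaut label-free quantities, restricted to proteins with ≥2 unique peptides.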
# ATXN3 = ATXN3 (UniProt P54252)
# Chain of ATXN3 (P54252 whole entry): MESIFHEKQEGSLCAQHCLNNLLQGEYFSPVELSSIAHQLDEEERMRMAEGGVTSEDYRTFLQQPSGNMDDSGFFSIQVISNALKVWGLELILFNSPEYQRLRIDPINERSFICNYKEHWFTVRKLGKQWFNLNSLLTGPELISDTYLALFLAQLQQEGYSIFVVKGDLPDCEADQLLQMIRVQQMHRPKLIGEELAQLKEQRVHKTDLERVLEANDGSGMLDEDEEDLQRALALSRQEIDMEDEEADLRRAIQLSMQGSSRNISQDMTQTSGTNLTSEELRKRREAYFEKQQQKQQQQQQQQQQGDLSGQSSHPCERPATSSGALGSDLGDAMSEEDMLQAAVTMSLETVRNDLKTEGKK
# In short: as §1
# BAP1 = biological target: T2, BAP1 (UniProt Q92560)
# T2 sequence (whole entry): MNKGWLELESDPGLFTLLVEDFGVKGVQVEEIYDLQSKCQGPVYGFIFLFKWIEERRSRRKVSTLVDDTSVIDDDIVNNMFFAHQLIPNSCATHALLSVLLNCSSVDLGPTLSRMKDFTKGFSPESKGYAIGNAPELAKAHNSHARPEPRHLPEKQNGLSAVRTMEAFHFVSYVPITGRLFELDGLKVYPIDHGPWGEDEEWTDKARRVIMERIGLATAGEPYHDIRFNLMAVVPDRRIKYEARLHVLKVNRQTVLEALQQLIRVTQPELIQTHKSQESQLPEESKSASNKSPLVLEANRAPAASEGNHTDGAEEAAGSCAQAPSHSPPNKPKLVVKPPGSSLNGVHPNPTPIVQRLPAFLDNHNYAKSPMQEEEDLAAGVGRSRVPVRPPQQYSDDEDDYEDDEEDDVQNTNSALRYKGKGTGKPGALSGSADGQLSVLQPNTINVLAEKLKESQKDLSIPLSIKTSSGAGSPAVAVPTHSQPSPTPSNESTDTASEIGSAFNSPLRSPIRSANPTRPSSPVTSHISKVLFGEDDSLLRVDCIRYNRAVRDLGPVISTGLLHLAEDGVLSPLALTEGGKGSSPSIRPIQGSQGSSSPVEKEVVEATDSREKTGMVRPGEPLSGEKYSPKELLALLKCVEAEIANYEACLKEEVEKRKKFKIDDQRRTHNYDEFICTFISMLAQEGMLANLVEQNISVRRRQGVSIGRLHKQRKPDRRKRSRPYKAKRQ
# In short: as §1
# EIF3F = EIF3F (UniProt O00303)
# Chain of EIF3F (O00303 whole entry): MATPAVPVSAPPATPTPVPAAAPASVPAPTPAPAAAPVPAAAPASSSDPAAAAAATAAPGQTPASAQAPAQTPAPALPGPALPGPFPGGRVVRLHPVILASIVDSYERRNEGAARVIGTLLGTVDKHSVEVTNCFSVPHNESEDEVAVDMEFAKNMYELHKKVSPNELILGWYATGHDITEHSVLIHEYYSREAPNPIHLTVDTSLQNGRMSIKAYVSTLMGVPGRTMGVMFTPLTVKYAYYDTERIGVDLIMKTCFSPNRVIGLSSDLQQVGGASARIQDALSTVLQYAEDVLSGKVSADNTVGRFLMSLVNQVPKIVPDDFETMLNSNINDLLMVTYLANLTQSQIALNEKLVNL
# In short: as §1
# EIF3H = EIF3H (UniProt O15372)
# Chain of EIF3H (O15372 whole entry): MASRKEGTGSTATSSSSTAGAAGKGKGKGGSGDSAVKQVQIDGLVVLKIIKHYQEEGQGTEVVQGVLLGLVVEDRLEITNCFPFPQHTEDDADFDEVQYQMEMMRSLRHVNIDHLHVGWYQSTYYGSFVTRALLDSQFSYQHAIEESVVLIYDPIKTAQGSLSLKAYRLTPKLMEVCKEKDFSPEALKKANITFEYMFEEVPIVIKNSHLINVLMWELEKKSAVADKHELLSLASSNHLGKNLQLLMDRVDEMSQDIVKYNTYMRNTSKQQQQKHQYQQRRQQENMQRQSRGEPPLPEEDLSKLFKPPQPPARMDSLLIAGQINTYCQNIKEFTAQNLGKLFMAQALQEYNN
# In short: as §1
# FAM105A = biological target: T3, FAM105A (UniProt Q9NUU6)
# T3 sequence (whole entry): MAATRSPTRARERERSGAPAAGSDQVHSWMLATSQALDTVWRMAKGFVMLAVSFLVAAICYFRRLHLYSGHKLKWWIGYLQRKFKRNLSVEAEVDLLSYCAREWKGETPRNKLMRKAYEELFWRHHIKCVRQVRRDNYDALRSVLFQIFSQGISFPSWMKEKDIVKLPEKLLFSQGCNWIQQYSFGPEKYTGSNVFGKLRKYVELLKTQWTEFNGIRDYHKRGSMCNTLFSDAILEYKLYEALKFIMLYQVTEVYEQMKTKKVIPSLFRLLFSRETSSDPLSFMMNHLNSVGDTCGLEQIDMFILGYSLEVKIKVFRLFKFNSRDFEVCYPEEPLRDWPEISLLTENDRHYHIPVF
# In short: as §1
# OTUB1 = OTUB1 (UniProt Q96FW1)
# Chain of OTUB1 (Q96FW1 whole entry): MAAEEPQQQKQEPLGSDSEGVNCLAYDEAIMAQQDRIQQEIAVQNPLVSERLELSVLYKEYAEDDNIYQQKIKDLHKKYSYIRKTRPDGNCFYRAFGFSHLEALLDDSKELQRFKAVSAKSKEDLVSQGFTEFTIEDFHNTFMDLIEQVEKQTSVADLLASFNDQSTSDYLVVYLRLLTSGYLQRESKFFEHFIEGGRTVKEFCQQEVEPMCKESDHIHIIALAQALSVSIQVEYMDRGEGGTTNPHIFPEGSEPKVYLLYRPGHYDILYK
# In short: as §1
# OTUD4 = biological target: T4, OTUD4 (UniProt Q01804)
# T4 sequence (whole entry): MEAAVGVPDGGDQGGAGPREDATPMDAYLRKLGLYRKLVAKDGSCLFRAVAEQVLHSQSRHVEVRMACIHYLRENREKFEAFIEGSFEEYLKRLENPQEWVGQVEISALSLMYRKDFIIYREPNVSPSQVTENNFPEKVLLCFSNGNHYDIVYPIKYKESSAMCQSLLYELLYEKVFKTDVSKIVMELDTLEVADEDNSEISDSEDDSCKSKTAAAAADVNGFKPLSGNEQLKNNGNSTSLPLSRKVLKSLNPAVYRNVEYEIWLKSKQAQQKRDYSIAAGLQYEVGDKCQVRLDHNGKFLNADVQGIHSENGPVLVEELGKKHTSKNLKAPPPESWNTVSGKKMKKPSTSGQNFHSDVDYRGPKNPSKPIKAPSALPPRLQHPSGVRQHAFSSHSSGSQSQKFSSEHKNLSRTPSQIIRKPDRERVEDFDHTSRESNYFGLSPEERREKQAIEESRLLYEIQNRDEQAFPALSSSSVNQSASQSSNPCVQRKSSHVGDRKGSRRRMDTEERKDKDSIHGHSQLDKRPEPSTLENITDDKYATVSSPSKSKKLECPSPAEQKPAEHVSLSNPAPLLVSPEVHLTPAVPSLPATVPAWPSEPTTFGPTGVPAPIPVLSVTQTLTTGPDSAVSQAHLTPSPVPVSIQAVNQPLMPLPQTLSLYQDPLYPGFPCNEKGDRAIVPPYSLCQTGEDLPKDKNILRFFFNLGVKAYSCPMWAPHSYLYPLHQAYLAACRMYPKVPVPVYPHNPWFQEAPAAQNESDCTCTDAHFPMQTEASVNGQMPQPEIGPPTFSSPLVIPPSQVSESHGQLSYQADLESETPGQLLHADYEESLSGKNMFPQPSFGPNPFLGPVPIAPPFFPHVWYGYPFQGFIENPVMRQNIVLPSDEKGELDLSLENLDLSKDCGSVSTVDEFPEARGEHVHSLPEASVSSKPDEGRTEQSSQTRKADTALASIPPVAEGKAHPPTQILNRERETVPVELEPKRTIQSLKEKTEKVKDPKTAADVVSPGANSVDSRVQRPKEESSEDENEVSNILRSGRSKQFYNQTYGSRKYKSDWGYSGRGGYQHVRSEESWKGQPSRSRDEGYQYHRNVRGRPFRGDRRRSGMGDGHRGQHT
# In short: as §1
# OTUD5 = biological target: T5, OTUD5 (UniProt Q96G74)
# T5 sequence (whole entry): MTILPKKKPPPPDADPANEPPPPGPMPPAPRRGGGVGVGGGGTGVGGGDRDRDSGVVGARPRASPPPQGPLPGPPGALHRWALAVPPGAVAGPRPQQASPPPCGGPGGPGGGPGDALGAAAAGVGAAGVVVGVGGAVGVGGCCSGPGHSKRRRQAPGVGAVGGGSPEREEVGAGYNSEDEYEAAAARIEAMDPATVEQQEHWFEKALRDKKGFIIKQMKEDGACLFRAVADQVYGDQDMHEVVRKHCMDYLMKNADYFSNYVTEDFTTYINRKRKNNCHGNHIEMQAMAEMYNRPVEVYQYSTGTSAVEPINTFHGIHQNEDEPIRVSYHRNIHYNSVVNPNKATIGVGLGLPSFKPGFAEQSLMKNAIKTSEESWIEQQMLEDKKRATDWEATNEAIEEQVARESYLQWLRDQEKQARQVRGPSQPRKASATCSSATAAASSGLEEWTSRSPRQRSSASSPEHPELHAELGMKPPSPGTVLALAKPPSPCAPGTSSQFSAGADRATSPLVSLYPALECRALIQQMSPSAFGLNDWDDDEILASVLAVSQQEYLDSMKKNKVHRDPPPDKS
# In short: as §1
compound,measurement,setting,value
O=C(CCl)N1CCOC(CCc2ccccc2)C1 (centres undefined),log2 ratio of Biotin-Ahx-Ub-VS probe labelling,ALG13,-0.284
same,log2 ratio of Biotin-Ahx-Ub-VS probe labelling,ATXN3,-0.798
same,log2 ratio of Biotin-Ahx-Ub-VS probe labelling,BAP1,-1.1 (active)
same,log2 ratio of Biotin-Ahx-Ub-VS probe labelling,EIF3F,-0.348
same,log2 ratio of Biotin-Ahx-Ub-VS probe labelling,EIF3H,0.0677
same,log2 ratio of Biotin-Ahx-Ub-VS probe labelling,FAM105A,-0.23
same,log2 ratio of Biotin-Ahx-Ub-VS probe labelling,OTUB1,-0.408
same,log2 ratio of Biotin-Ahx-Ub-VS probe labelling,OTUD4,-0.558
same,log2 ratio of Biotin-Ahx-Ub-VS probe labelling,OTUD5,-0.502
